# TDP1 block: qHTS Assay for Inhibitors of Tyrosyl-DNA Phosphodiesterase (TDP1); Tyrosyl-DNA phosphodiesterase 1 (Homo sapiens), Q9NUW8; recombinant TDP1, AlphaScreen DNA substrate cleavage; Potency, µM (highest dose often 130 µM), hits mostly inhibitors; 0.28% of 350,000 active; note: nearly all actives have a fitted effect of over 40% in size
# Target sequence (Q9NUW8 whole entry, looked up): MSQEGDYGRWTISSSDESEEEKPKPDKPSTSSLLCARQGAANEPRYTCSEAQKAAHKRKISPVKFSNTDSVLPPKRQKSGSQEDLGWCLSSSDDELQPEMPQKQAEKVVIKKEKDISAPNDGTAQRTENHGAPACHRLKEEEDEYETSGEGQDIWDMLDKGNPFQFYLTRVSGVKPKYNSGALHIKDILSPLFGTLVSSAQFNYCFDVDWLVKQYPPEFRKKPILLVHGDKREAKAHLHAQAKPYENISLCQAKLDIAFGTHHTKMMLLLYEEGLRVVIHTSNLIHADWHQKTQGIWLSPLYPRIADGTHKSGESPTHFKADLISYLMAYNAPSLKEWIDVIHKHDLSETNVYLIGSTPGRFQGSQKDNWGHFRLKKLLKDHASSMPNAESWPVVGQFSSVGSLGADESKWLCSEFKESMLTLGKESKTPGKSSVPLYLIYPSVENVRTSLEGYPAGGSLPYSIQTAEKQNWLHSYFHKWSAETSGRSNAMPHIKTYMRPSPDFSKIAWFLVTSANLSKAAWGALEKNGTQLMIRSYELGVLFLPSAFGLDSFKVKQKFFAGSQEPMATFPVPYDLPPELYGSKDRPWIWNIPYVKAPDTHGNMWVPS
#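 Enzyme-compound mixtures sat 15 min at room temperature, followed by a 5 min reaction with 15 nM final substrate and 10 min with AlphaScreen beads. Recombinant human Tdp1 was used at 1 nM final.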
# DT40 TDP1 CPT: qHTS for Inhibitors of human tyrosyl-DNA phosphodiesterase 1 (TDP1): qHTS in cells in presence of CPT; Potency, µM (titrated, usually from 46.2 µM), actives largely listed as inhibitors; chicken DT40 Tdp1-/-;hTDP1 cells + 20 nM CPT, ATP luminescence, 48 h; 12% of 420,000 active; note: nearly all actives have a fitted effect of over 55% in size
#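 Chicken DT40 Tdp1-/- cells complemented with human TDP1, 400 cells/well, exposed to compounds plus 20 nM camptothecin for at least 48 h at 37 C; viability read as ATP content by CellTiter-Glo luminescence.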
# TDP1 cell noCPT: qHTS for Inhibitors of human tyrosyl-DNA phosphodiesterase 1 (TDP1): qHTS in cells in absence of CPT; 15% of 420,000 active; Potency, µM (doses to about 46.2 µM), most hits filed as inhibitors; DT40 Tdp1-/- hTDP1 cells, no CPT, ATP luminescence, 48 h; note: nearly all actives have a fitted effect of over 55% in size
#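 DT40 Tdp1-/-;hTDP1 cells, no CPT (DMSO vehicle only), 400 cells/well; compounds pin-transferred; ≥48 hr, 37 °C; CellTiter-Glo 30 min RT dark, luminescence read.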
# IL-1B inflam inh: qHTS for Inhibitors of Inflammasome Signaling: IL-1-beta AlphaLISA Primary Screen | THP-1 LPS/ATP IL-1B secretion, AlphaLISA, 16 h; hits give low values | activity change, % at 57.5 µM | 4.7% of 360,000 active | AID 743279, 2014; in the data active = activity change below about -50%; inconclusive = mostly about -30% to -49%
#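 THP-1 cells pretreated 1 hr with compounds (up to 57.5 uM final), then stimulated with LPS (250 ng/mL final) plus ATP (1.25 mM final); secreted IL-1B measured by AlphaLISA after 16 hr, decreased signal indicating inhibition.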
# Six1-Eya2 inh: qHTS Assay for Inhibitors of the Six1/Eya2 Interaction. AlphaScreen GST-Six1/His-Eya2 binding, biochemical; hits give low values. 0.56% of 360,000 active. Homeobox protein SIX1 (Homo sapiens) + Protein phosphatase EYA2 (Homo sapiens), …. activity change, % (no concentration beside the values); in the data active = activity change below about -65%; inconclusive = mostly about -30% to -63%
#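 AlphaScreen luminescence read after one hour at 37 °C in darkness. Pin-transferred compounds met GST-Six1 and His-Eya2 protein (5X stock 250 nM/500 nM) plus glutathione donor and Ni-chelate acceptor beads (5X, 50 ug/mL).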
# CtBP-E1A inh: qHTS Assay for Inhibitors of the CtBP/E1A Interaction; 0.49% of 340,000 active; activity change, % (concentration not given with the values); AlphaScreen GST-E1A/His-CtBP binding, 1536-well; hits give low values; AID 651724, 2012; in the data active = activity change below about -65%; inconclusive = mostly about -30% to -63%
#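 Protein mix (5X: 125 nM each GST-E1A, His-CtBP) was incubated with pinned compound 2 h at 37 deg C in dark, in 50 mM Tris pH 8.0 buffer with 300 mM NaCl. Glutathione donor and nickel acceptor beads followed; AlphaScreen signal read after 1 h.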
# Numbers stand for hits; – = inactive; ? = inconclusive; · = no result shown; [ ] = remark or other dose. A selection: hits, their analogues and other compounds. The true share with any hit is near 18%. Unless noted, calls come from the whole dose curve; as a rule, active = well fitted curve in the direction sought with a large enough effect; inconclusive = small, poorly fitted or top-dose-only effect, or another doubt; inactive = no such curve, though single readings can be large; an effect the other way counts as inactive or inconclusive.
SMILES,TDP1 block,DT40 TDP1 CPT,TDP1 cell noCPT,IL-1B inflam inh,Six1-Eya2 inh,CtBP-E1A inh
COc1ccc2cc(C(=O)N3CCN(c4ccccc4F)CC3)[nH]c2c1,·,–,–,–,–,–
C=CCOc1c(Br)cc(CNc2ccc3[nH]c(=O)[nH]c3c2)cc1OCC,–,?,?,·,?,–
Cc1cc2nn(-c3cccc4ccccc34)nc2cc1N,–,20.6µM,18.4µM,–,–,–
CCN(Cc1ccccc1)S(=O)(=O)c1ccc2c(c1)NC(=O)CC(=O)N2,–,–,–,–,–,·
Cc1cccc(NC(=O)Cn2cnc3c(oc4ccccc43)c2=O)c1,–,–,–,–,–,–
Cc1ccc(CN2CC[C@H]3C=CCc4cccc(c43)C2)cc1,–,?,21µM,–,–,–
CC(=O)NC1=C(NC2CCS(=O)(=O)C2)C(=O)c2ccccc2C1=O (stereo not drawn),–,10.3µM,11.6µM,–,–,–
CCOC(=O)/C=C1/N(C)c2ccccc2C1(C)C,–,–,–,–,–,–
Cc1c(Cl)cccc1NC(=S)NCCc1ccc(C(F)(F)F)cc1,–,?,16µM,-102,–,–
COc1ccc(NC(=O)Cn2c(=O)oc3cc(S(=O)(=O)N4CCCC4)ccc32)c(OC)c1,·,?,?,–,–,–
CCOc1cc(NC(=O)c2cccs2)c(OCC)cc1NC(=O)c1ccccn1,–,?,?,–,–,–
O=P(O)(O)C(Sc1ccc(Cl)cc1)P(=O)(O)O,·,–,–,·,·,·
CCC(Oc1ccccc1)C(=O)Nc1cc(-c2ccccc2OC)nn1-c1ccccc1 (stereo not drawn),–,?,23.1µM,·,·,·
Cn1c(OCc2cccnc2)nc2c1c(=O)n(Cc1ccc(Br)cc1)c(=O)n2C,–,?,?,-53,–,–
O=C(CCNc1ccc(F)cc1)c1ccco1,–,3.26µM,7.31µM,–,–,–
O[C@H]1C[C@H](c2ccc(Cl)cc2)N(CC2CCCCC2)C[C@@H]1n1cc(C2CC2)nn1,·,5.8µM,6.5µM,?,–,–
COc1cc(OC)nc(C(NC(=O)C2CCN(Cc3ccc(Oc4ccccc4)cc3)CC2)c2ccccc2C)n1 (stereo not drawn),·,?,?,-58,–,–
Cc1cccc(N(C)S(=O)(=O)c2ccc(-c3cc(C)no3)s2)c1,–,0.82µM,0.651µM,–,–,–
Cc1csc(NC(=O)CSc2nnc(-c3ccncc3)o2)n1,–,?,?,–,–,–
CCCCc1nnc(NC(=O)c2cccc(S(=O)(=O)N3CCN(C)CC3)c2)s1,–,–,–,–,–,–
CC(C)Cc1nnc(NC(=O)C23CC4CC(CC(C4)C2)C3)s1,·,?,18.4µM,–,–,·
COc1ccc(CNC(=O)C[C@H]2C[C@H](C(=O)N3CCOCC3)[C@@]3(CCC4CCCC4)c4[nH]c5cc(-c6ccco6)ccc5c4CCN3C2=O)cc1OC,–,18µM,?,?,–,–
Oc1ccc2c(c1)C1CCCC1(N1CCOCC1)O2 (stereo not drawn),–,23.1µM,?,–,–,–
CCN(CC)CCNC(=O)c1ccc(NC(=O)Cc2ccc(OC)c(S(=O)(=O)N3CCOCC3)c2)cc1,·,–,–,–,–,–
CCOc1ccccc1C(=O)NCc1nc2cccnc2n1Cc1ccc(C)cc1,–,18µM,16µM,·,·,·
SMILES,TDP1 block,DT40 TDP1 CPT,TDP1 cell noCPT,IL-1B inflam inh,Six1-Eya2 inh,CtBP-E1A inh
Cn1cnnc1SCc1ccc(C(=O)N=Nc2c(O)n(C)c3ccccc23)cc1,–,?,?,-54.6,–,–
CC(C)CCNC(=O)c1csc2c1CCCCC2,–,–,?,–,–,–
Cc1ccc(S(=O)(=O)N2CCc3nc(COc4ccccc4)c4c(c3C2)CO[C@@H](C)C4)cc1,–[12.3 µM],·,·,·,·,·
Cc1occc1C(=O)NNC(=S)Nc1cccc([N+](=O)[O-])c1,–,?,23.1µM,–,–,–
O=[N+]([O-])c1ccc(O)c(-c2nc(-c3ccccc3)c(-c3cccs3)[nH]2)c1,–,20.6µM,18.4µM,–,–,–
CCOC(=O)C1(CC2CC2)CCN(Cc2cn[nH]c2-c2cccc(F)c2)CC1,·,?,18µM,–,–,·
COc1cccc(C(=O)Nc2c3c(nn2-c2ccc([N+](=O)[O-])cc2)CS(=O)(=O)C3)c1,–,–,–,–,–,–
O=c1c2c(nc3cc(-c4ccc(Br)cc4)[nH]n13)CCCC2,–,?,?,-61,?,–
COc1cc(C(=O)Nc2c(C(=O)O)[nH]c3ccc(C)cc23)cc(OC)c1OC,·,–,–,–,–,–
COc1ccc(NC(=O)CN2CCN(CC(=O)Nc3ccccc3Cl)CC2)cc1,–,?,?,–,–,–
C=CCc1cccc(/C=N/NC(=O)c2ccccc2OC)c1O,–,?,?,–,–,–
O=C(N/N=C/c1ccc([N+](=O)[O-])o1)C1CCCC1,–,?,?,–,–,–
CCOC(=O)C1CCCN(c2c(C(=O)c3ccccc3)cnc3ccc(OC)cc23)C1 (stereo not drawn),–,15µM,21µM,–,–,–
O=C(CSc1nc(=O)[nH]c2c1CCCC2)Nc1ccc(Cl)c(Cl)c1,–,?,?,·,·,·
Cc1c(-c2ccccc2)[nH]n2c(=O)c3c(nc12)CCCC3,–,–,–,–,?,–
O=C(c1ccco1)c1nnn(Cc2ccccc2)c1-c1ccccc1,–,?,21µM,–,–,–
COc1ccc(Cl)cc1NC(=O)Cn1nnc(C(=O)NCc2cccs2)c1N,–,4.6µM,1.2µM,·,·,·
CCn1c(=NC(=O)c2ccc(N3C(=O)CCC3=O)cc2)sc2c(OC)ccc(OC)c21,–,23µM,?,–,–,–
O=C(NCc1ccc(F)cc1)c1ccc2c(Cl)c3c(nc2c1)CCCC3,–,?,16.4µM,·,·,·
Cc1ccc(CCN=c2c([N+](=O)[O-])nn(-c3ccccc3)n2O)cc1,–,?,?,?,–,–
O=C(c1cc(-c2ccccc2)nc2ccccc12)N1CCCC1,–,–,–,–,–,–

# Screening results: PubChem, National Center for Advancing Translational Sciences (NCATS)
